Source: the supplement of paper PMC11732987, “Enantioselective OTUD7B fragment discovery through chemoproteomics screening and high-throughput optimisation” (Communications Chemistry, 2025)

Key:
Assay in all cases: log2 ratio of Biotin-Ahx-Ub-VS probe labelling (fragment/DMSO); higher = less target engagement (more negative = stronger competition), active = hit call of the paper (q ≤ 0.05, log2 ratio ≤ -1)
Settings in all cases: compound concentration: 200 uM; treatment time: 3 h
[1] = target: USP9X (UniProt Q93008)
Procedure, shortened: (§1)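 HEK293T lysate (495 µg per sample, in Tris/CHAPS/IGEPAL buffer with protease inhibitors) was exposed in triplicate for 3 h to fragment at 200 µM or to vehicle, then to Biotin-Ahx-Ub-VS at 0.5 µM final for 1 h. Labelled DUBs were enriched on NeutrAvidin, digested with LysC and trypsin, and analysed by diaPASEF LC-MS/MS. Spectronaut label-free quantities were normalised to the global median, and values are average log2 ratios of fragment over vehicle from an unpaired t-test. Only proteins with ≥2 unique peptides were used.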

[2] = target: UniProt O00487
Procedure, shortened: as §1

[3] = target: UniProt O00507
Procedure, shortened: as §1

[4] = target: UniProt P51784
Procedure, shortened: as §1

[5] = target: T1, UniProt Q5T2D3
T1 sequence (whole entry): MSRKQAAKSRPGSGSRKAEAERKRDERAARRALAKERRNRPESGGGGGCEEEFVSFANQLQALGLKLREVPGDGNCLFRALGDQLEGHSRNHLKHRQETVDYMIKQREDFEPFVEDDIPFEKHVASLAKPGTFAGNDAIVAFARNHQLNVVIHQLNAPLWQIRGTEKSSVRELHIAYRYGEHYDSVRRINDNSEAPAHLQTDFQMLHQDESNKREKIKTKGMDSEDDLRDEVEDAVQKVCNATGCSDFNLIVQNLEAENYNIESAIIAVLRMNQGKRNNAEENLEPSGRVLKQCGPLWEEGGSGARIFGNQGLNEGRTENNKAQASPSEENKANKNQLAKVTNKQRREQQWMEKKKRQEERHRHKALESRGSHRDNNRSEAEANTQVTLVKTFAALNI
Procedure, shortened: as §1

[6] = target: T2, UniProt Q8TE49
T2 sequence (whole entry): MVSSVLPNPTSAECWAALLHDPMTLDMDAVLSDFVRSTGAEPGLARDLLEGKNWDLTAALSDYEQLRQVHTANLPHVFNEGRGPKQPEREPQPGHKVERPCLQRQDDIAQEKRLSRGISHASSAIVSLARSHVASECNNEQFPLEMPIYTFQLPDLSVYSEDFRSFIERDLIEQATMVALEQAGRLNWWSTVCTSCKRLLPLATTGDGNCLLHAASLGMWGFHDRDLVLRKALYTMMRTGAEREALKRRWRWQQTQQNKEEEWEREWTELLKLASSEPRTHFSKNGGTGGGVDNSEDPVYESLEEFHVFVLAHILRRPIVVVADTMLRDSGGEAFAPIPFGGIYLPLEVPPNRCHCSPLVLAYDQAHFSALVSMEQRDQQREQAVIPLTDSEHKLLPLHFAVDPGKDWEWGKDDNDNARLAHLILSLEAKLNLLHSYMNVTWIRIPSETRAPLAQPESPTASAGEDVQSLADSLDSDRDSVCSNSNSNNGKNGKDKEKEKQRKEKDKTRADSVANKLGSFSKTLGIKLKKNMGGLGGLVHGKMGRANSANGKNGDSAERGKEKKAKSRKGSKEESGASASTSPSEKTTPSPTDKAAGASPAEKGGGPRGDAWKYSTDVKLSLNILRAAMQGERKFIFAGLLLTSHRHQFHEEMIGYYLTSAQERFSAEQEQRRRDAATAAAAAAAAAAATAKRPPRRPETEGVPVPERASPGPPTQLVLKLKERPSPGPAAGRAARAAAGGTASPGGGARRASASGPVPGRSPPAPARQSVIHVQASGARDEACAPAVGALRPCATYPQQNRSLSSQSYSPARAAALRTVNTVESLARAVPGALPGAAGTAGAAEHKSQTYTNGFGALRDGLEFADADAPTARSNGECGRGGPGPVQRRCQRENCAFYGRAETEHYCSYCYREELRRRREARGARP
Procedure, shortened: as §1

[7] = target: T3, UniProt Q9P2H5
T3 sequence (whole entry): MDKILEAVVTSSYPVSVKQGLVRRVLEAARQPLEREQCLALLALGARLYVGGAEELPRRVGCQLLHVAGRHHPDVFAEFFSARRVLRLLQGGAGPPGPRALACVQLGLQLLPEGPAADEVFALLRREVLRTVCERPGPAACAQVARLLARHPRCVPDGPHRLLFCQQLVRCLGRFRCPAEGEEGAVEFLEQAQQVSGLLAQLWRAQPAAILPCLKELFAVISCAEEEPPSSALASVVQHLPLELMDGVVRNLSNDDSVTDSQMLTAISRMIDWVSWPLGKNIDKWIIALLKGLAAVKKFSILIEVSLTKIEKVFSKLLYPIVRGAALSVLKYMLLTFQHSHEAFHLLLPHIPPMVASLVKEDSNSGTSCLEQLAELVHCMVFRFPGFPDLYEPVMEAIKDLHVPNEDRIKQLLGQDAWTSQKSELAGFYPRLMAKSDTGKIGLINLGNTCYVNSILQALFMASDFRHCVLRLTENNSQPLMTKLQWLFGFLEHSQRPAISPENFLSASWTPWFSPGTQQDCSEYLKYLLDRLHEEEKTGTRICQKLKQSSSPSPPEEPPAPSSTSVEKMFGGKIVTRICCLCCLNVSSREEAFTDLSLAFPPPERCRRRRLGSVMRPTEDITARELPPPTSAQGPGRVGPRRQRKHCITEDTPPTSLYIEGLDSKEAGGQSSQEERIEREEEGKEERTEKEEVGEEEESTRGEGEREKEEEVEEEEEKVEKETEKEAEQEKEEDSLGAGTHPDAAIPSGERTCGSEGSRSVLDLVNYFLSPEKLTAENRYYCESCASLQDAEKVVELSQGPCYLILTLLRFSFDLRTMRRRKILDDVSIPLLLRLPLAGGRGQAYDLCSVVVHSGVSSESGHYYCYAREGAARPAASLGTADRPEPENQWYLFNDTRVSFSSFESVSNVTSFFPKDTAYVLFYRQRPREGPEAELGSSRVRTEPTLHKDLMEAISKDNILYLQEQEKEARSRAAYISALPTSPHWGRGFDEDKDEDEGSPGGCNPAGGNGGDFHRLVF
Procedure, shortened: as §1

[8] = target: T4, UniProt Q9UGI0
T4 sequence (whole entry): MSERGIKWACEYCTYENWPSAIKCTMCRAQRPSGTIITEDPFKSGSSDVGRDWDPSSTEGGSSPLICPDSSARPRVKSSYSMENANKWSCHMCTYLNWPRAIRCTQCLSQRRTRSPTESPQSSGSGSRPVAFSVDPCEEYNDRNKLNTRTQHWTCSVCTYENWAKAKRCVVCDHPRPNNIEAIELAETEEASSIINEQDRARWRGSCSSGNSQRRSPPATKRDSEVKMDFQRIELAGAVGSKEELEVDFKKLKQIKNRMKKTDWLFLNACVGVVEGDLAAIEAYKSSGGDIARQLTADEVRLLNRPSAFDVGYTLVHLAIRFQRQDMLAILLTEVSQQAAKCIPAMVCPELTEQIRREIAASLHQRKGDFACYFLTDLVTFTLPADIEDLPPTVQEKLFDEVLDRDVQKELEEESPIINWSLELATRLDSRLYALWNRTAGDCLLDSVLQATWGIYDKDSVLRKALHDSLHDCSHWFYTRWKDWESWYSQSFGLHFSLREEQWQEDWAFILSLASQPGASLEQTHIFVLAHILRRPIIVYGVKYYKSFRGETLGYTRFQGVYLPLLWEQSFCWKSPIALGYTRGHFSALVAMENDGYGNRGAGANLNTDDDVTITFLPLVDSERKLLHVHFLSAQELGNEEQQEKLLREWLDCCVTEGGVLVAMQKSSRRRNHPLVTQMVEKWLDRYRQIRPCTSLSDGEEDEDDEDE
Procedure, shortened: as §1

[9] = target: T5, YOD1 (UniProt Q5VVQ6)
T5 sequence (whole entry): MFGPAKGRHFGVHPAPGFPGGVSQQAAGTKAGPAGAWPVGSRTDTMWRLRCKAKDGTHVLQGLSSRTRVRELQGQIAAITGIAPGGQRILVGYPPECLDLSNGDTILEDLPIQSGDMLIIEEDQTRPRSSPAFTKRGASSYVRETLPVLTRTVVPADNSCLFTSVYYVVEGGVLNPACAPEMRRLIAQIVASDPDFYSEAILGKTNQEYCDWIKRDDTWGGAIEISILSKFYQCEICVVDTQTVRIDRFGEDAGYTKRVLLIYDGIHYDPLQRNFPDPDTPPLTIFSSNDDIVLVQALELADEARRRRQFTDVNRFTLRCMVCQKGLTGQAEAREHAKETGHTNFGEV
Procedure, shortened: as §1

Measured: log2 ratio of Biotin-Ahx-Ub-VS probe labelling

UniProt P51784, sequence (P51784 whole entry): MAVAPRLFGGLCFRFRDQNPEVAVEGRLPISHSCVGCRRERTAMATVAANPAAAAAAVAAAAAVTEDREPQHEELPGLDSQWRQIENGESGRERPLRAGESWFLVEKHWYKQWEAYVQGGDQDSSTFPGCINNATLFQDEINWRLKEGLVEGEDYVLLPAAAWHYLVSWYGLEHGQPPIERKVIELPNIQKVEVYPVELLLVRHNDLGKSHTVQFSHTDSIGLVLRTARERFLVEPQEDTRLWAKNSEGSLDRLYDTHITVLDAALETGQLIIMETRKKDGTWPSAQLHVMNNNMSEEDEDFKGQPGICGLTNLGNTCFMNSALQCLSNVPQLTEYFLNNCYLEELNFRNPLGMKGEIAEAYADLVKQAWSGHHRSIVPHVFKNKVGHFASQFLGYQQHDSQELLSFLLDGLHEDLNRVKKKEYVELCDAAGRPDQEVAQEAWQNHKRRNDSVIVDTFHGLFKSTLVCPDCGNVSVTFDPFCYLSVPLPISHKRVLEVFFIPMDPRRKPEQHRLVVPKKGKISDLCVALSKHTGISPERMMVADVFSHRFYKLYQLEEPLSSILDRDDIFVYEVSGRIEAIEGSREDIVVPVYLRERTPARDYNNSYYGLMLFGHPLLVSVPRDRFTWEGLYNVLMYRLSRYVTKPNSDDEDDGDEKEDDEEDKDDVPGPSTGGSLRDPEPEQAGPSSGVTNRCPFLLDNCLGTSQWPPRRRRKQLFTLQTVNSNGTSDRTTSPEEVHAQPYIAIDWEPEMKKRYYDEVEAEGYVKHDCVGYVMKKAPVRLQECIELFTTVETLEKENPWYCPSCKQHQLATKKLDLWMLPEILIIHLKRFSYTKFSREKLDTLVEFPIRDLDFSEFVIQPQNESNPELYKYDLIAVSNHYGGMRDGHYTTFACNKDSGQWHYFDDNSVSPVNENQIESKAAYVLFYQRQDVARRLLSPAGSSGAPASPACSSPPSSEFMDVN
USP9X, sequence (Q93008 whole entry, the tested form may be a part): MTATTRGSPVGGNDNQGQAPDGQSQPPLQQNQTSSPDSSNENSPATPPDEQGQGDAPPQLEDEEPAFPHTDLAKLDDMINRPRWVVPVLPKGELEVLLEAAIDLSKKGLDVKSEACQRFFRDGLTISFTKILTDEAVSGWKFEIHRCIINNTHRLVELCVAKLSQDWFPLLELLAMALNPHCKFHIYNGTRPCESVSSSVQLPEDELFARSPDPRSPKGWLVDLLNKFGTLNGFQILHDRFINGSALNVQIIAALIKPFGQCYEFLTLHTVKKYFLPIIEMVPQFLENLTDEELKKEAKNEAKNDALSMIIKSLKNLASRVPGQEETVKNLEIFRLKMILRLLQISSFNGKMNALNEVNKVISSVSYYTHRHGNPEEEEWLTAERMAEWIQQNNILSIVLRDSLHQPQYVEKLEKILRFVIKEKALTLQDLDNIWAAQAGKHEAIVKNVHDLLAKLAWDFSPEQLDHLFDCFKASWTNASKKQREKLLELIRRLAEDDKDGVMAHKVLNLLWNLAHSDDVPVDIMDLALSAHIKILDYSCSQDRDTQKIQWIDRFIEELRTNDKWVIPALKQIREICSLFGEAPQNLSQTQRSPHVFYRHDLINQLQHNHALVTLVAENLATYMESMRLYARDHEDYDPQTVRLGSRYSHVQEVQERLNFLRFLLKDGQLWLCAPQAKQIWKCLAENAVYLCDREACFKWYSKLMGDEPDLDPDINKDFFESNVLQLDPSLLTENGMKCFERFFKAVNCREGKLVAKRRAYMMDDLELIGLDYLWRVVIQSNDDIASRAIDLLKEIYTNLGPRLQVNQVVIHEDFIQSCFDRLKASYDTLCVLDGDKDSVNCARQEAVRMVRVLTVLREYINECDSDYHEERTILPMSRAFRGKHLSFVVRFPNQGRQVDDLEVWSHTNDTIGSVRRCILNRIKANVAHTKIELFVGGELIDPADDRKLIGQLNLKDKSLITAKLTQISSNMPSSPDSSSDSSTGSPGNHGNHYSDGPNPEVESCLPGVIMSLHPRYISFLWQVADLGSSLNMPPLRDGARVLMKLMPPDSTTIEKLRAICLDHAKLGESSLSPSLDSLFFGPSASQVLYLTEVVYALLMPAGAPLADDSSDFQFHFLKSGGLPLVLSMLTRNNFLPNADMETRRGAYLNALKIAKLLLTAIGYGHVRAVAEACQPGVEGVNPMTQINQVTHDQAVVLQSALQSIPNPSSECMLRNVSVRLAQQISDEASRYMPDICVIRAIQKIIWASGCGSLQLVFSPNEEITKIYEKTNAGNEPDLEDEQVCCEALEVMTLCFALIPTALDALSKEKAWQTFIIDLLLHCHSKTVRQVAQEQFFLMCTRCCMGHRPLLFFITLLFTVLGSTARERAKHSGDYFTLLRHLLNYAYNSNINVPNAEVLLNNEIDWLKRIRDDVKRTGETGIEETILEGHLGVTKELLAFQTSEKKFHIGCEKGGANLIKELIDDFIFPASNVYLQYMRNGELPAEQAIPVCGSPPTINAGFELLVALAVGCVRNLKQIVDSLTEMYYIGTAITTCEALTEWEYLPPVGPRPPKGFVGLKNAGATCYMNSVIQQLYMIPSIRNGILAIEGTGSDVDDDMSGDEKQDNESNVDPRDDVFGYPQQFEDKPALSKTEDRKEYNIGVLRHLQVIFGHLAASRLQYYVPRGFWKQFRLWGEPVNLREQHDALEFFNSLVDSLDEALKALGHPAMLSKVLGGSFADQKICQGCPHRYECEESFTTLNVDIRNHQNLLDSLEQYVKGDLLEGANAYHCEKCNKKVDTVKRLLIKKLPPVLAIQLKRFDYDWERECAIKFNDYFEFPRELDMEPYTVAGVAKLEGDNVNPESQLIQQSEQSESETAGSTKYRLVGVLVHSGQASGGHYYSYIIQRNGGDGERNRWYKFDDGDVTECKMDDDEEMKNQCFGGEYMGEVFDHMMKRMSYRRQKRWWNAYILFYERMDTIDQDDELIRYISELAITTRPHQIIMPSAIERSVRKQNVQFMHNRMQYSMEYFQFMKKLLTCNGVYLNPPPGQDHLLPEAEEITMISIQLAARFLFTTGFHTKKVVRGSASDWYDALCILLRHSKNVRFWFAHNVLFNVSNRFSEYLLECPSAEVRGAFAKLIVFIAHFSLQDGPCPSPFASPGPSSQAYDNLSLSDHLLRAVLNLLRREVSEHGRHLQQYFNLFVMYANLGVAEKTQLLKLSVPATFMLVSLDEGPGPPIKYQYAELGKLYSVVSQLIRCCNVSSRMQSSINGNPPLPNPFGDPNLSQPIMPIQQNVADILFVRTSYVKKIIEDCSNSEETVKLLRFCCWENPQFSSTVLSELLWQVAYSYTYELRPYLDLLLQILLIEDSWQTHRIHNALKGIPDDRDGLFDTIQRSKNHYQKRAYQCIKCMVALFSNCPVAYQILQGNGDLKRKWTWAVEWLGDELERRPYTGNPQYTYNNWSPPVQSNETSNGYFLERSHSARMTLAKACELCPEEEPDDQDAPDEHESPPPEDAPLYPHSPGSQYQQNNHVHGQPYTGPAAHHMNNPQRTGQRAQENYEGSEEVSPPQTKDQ
UniProt O00487, sequence (O00487 whole entry): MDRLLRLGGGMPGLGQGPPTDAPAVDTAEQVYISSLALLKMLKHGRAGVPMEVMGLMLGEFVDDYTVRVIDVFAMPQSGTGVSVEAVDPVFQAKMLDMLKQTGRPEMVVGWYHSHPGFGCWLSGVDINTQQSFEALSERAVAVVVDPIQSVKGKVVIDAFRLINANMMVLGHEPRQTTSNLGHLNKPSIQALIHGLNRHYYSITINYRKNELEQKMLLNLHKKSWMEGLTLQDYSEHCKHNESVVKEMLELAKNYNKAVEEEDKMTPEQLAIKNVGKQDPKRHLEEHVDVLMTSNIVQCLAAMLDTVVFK

O=C(CCl)NCc1ccc(Cl)cc1
inactive: [1] 0.00725 | [2] -0.0216 | [3] 0.318 | [4] 0.0262 | [5] -0.0567 | [6] -0.395 | [7] 0.00401 | [8] -0.0432 | [9] 0.238
